From PubChem BioAssay (NCATS)
Inconclusive results are not listed. Active and inactive are the calls of the source. Calls come from the whole dose curve; as a rule, active = well fitted cell-killing curve with a large enough effect; inconclusive = small, poorly fitted or top-dose-only effect, or effect the other way; inactive = flat fitted curve, though single readings scatter.

Tests used:
Test in all cases: Primary qHTS to identify gynecologic anti-cancer compounds using libraries of approved drugs and bioactive compounds (AID 1345084); note: nearly all actives have a fitted effect of over 55% in size
[1] = system: Hek293T; conditions: Gynecologic cancer cell panel viability, ATPlite luminescence, 48 h, control line for the selectivity index; series mostly up to 57.5 µM
Summary of the method: (§1)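 Cells, 1,000 per well, were allowed to settle for 16 h at 37 C before compound addition. Five concentrations were tested for 48 h, and viability was read by ATPlite luminescence after 15 min at room temperature.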

[2] = system: JEG-3; conditions: Gynecologic cancer cell panel viability, ATPlite luminescence, 48 h; series mostly up to 57.5 µM
Summary of the method: as §1

[3] = system: OV90; conditions: Gynecologic cancer cell panel viability, ATPlite luminescence, 48 h; series mostly up to 57.5 µM
Summary of the method: as §1

[4] = system: PA-1; conditions: Gynecologic cancer cell panel viability, ATPlite luminescence, 48 h; series mostly up to 57.5 µM
Summary of the method: as §1

[5] = system: SKOV3; conditions: Gynecologic cancer cell panel viability, ATPlite luminescence, 48 h; series mostly up to 57.5 µM
Summary of the method: as §1

[6] = system: Tov-21-G; conditions: Gynecologic cancer cell panel viability, ATPlite luminescence, 48 h; series mostly up to 57.5 µM
Summary of the method: as §1

[7] = system: Tov112D; conditions: Gynecologic cancer cell panel viability, ATPlite luminescence, 48 h; series mostly up to 57.5 µM
Summary of the method: as §1
% is set by controls: 0 for no effect and ±100 for the full control effect.

CCC(C(=O)OCCN1CCOC(c2ccccc2)C1C)c1ccccc1 (stereo unspecified)
inactive: Potency [1] | Potency [2] | Potency [3] | Potency [4] | Potency [5] | Potency [6] | Potency [7]

Cc1cccc(C)c1NC(=O)c1ccc(N)cc1
inactive: Potency [1] | Potency [2] | Potency [3] | Potency [4] | Potency [5] | Potency [6] | Potency [7]

CC(C)NC(=O)c1ccc(C=O)cc1
inactive: Potency [1] | Potency [2] | Potency [3] | Potency [4] | Potency [5] | Potency [6] | Potency [7]

O=C(CCCl)NCc1ccccc1
inactive: Potency [1] | Potency [2] | Potency [3] | Potency [4] | Potency [5] | Potency [6] | Potency [7]

C#CC(C)(CC)OC(=O)c1ccccc1C(=O)O (stereo unspecified)
inactive: Potency [1] | Potency [2] | Potency [3] | Potency [4] | Potency [5] | Potency [6] | Potency [7]

Cc1ccc(-c2ccccc2C#N)cc1
inactive: Potency [1] | Potency [2] | Potency [3] | Potency [4] | Potency [5] | Potency [6] | Potency [7]

Clc1ccc2c(c1)Nc1ccccc1S2
inactive: Potency [1] | Potency [2] | Potency [3] | Potency [4] | Potency [5] | Potency [6] | Potency [7]

CCCCCN(CCCOC)C(=O)C(CCC(=O)O)NC(=O)c1ccc(Cl)c(Cl)c1 (stereo unspecified)
inactive: Potency [1] | Potency [2] | Potency [3] | Potency [4] | Potency [5] | Potency [6] | Potency [7]

CC(C)C(=O)OCc1cccc(OC(=O)[C@@H]2N3C(=O)[C@@H](NC(=O)Cc4ccccc4)[C@H]3SC2(C)C)c1
inactive: Potency [1] | Potency [2] | Potency [3] | Potency [4] | Potency [5] | Potency [6] | Potency [7]

COc1c(N2C[C@@H]3CCCN[C@@H]3C2)c(F)cc2c(=O)c(C(=O)O)cn(C3CC3)c12
inactive: Potency [1] | Potency [2] | Potency [3] | Potency [4] | Potency [5] | Potency [6] | Potency [7]

CCc1cccc2c(CCO)c[nH]c12
inactive: Potency [1] | Potency [2] | Potency [3] | Potency [4] | Potency [5] | Potency [6] | Potency [7]

O=C(O)c1cn(C2CC2)c2cc(Cl)c(F)cc2c1=O
inactive: Potency [1] | Potency [2] | Potency [3] | Potency [4] | Potency [5] | Potency [6] | Potency [7]

NS(=O)(=O)c1ccc(N2CCCCS2(=O)=O)cc1
inactive: Potency [1] | Potency [2] | Potency [3] | Potency [4] | Potency [5] | Potency [6] | Potency [7]

COc1cc(/C=C/C(N)=O)cc(OC)c1OC
inactive: Potency [1] | Potency [2] | Potency [3] | Potency [4] | Potency [5] | Potency [6] | Potency [7]

O=[N+]([O-])c1cncn1CCN1CCOCC1
inactive: Potency [1] | Potency [2] | Potency [3] | Potency [4] | Potency [5] | Potency [6] | Potency [7]

CCC(=O)O[C@]1(C(=O)COC)[C@@H](C)C[C@H]2[C@@H]3CCC4=CC(=O)C=C[C@]4(C)C3(F)[C@@H](O)C[C@@]21C (stereo partly specified)
inactive: Potency [1] | Potency [2] | Potency [3] | Potency [4] | Potency [5] | Potency [6] | Potency [7]

CCOC(=O)C(O)c1ccccc1 (stereo unspecified)
inactive: Potency [1] | Potency [2] | Potency [3] | Potency [4] | Potency [5] | Potency [6] | Potency [7]

CCc1cc2cc(OC)c(OC)cc2c(Cc2ccccc2)n1
inactive: Potency [1] | Potency [2] | Potency [3] | Potency [4] | Potency [5] | Potency [6] | Potency [7]

COc1ccc2c(c1)c(CC(=O)OC/C=C(\C)CC/C=C(\C)CCC=C(C)C)c(C)n2C(=O)c1ccc(Cl)cc1
inactive: Potency [1] | Potency [2] | Potency [3] | Potency [4] | Potency [5] | Potency [6] | Potency [7]

Cc1onc(-c2ccccc2)c1C(=O)Cl
inactive: Potency [1] | Potency [2] | Potency [3] | Potency [4] | Potency [5] | Potency [6] | Potency [7]

O=C1CC2(CCCC2)CC(=O)N1
inactive: Potency [1] | Potency [2] | Potency [3] | Potency [4] | Potency [5] | Potency [6] | Potency [7]

COc1cc(S(N)(=O)=O)cc(C(=O)O)c1OC
inactive: Potency [1] | Potency [2] | Potency [3] | Potency [4] | Potency [5] | Potency [6] | Potency [7]

Cc1coc2ccccc2c1=O
inactive: Potency [1] | Potency [2] | Potency [3] | Potency [4] | Potency [5] | Potency [6] | Potency [7]

COc1ccc2nc(SCc3ncc(C)c(OC)c3C)[nH]c2c1
inactive: Potency [1] | Potency [2] | Potency [3] | Potency [4] | Potency [5] | Potency [6] | Potency [7]

O=C(CS(=O)Cc1ccco1)NC/C=C\COc1cc(CN2CCCCC2)ccn1 (stereo unspecified)
inactive: Potency [1] | Potency [2] | Potency [3] | Potency [4] | Potency [5] | Potency [6] | Potency [7]

CCCCOC(=O)CCCCCCCCC(=O)OCCCC
inactive: Potency [1] | Potency [2] | Potency [3] | Potency [4] | Potency [5] | Potency [6] | Potency [7]

N[C@@H](Cn1ccc(=O)c(O)c1)C(=O)O
inactive: activity change, negative = cytotoxicity [1] -0.477% [at 6.55 µM] | activity change, negative = cytotoxicity [2] 1.6% [at 6.55 µM] | activity change, negative = cytotoxicity [3] 12.3% [at 6.55 µM] | activity change, negative = cytotoxicity [4] 16.1% [at 6.55 µM] | activity change, negative = cytotoxicity [5] 23.2% [at 6.55 µM] | activity change, negative = cytotoxicity [6] -4.16% [at 6.55 µM] | activity change, negative = cytotoxicity [7] 12.5% [at 6.55 µM]

Cc1cc(O)c(C)c(C)c1O
inactive: Potency [1] | Potency [2] | Potency [3] | Potency [4] | Potency [5] | Potency [6] | Potency [7]
